Data from PubChem BioAssay AID1159580 (chemical genetic matrix, 2015).
The whole screen tested about 5,500 compounds, of which about 2,000 (36%) were called active. Roughly 18% stayed inconclusive and do not appear here. No stated cut-off is given here; in the data, active means normalized growth mostly below about 0.91 (no sharp cut-off); inconclusive means no clear call, values can overlap the other calls; inactive means mostly above about 0.92. The list shows a part of the results.

Assay: chemical genetic growth profiling, strain panel (AID 1159580);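 further: tested at 20 µM; growth read once vehicle control cultures reached saturation at 30 °C; 1 = growth at the plate median or of vehicle wells; lower values mean less growth of the strain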
Conditions: growth OD

Measured: normalized growth

CCCCCC(C)N (configuration not stated)
inactive: S. cerevisiae deletion strains, locus YJR075W, strain HOC1, active compounds read low 1.02 | S. cerevisiae deletion strains, locus YKL009W, strain mrt4, active compounds read low 0.946 | S. cerevisiae deletion strains, locus YKL068W, active compounds read low 1 | S. cerevisiae deletion strains, locus YKL085W, strain MDH1 (second series), active compounds read low 1.05 | S. cerevisiae deletion strains, locus YKL085W, strain MDH1, active compounds read low 1.05 | S. cerevisiae deletion strains, locus YKL160W, strain elf1, active compounds read low 1.03 | S. cerevisiae deletion strains, locus YKL190W, strain CNB1, active compounds read low 1.02 | S. cerevisiae deletion strains, locus YKR001C, strain vps1, active compounds read low 0.988 | S. cerevisiae deletion strains, locus YKR026C, strain gcn3, active compounds read low 1.03 | S. cerevisiae deletion strains, locus YKR091W, strain srl3, active compounds read low 1.02 | S. cerevisiae deletion strains, locus YLL001W, strain dnm1, active compounds read low 1.03 | S. cerevisiae deletion strains, locus YLL026W, active compounds read low 1.03 | S. cerevisiae deletion strains, locus YLL041C, strain sdh2, active compounds read low 1.02 | S. cerevisiae deletion strains, locus YLR027C, strain aat2, active compounds read low 1.03 | S. cerevisiae deletion strains, locus YLR039C, strain RIC1, active compounds read low 1.04 | S. cerevisiae deletion strains, locus YLR058C, strain SHM2, active compounds read low 1.02 | S. cerevisiae deletion strains, locus YLR102C, strain apc9, active compounds read low 0.995 | S. cerevisiae deletion strains, locus YLR113W, strain HOG1, active compounds read low 0.978 | S. cerevisiae deletion strains, locus YLR221C, strain rsa3, active compounds read low 1.03 | S. cerevisiae deletion strains, locus YLR258W, strain gsy2, active compounds read low 1.02 | S. cerevisiae deletion strains, locus YLR262C, strain YPT6 (second series), active compounds read low 1.05 | S. cerevisiae deletion strains, locus YLR262C, strain YPT6, active compounds read low 1.05 | S. cerevisiae deletion strains, locus YLR268W, strain sec22, active compounds read low 0.972 | S. cerevisiae deletion strains, locus YLR320W, strain mms22, active compounds read low 1.04 | S. cerevisiae deletion strains, locus YLR330W, strain CHS5, active compounds read low 1.01 | S. cerevisiae deletion strains, locus YLR342W, strain FKS1 (second series), active compounds read low 1.03 | S. cerevisiae deletion strains, locus YLR342W, strain FKS1, active compounds read low 1.03 | S. cerevisiae deletion strains, locus YLR357W, strain rsc2, active compounds read low 1.05 | S. cerevisiae deletion strains, locus YLR370C, strain arc18, active compounds read low 1.04 | S. cerevisiae deletion strains, locus YLR371W, strain rom2, active compounds read low 0.989 | S. cerevisiae deletion strains, locus YLR384C, strain iki3, active compounds read low 1.02 | S. cerevisiae deletion strains, locus YLR418C, strain cdc73, active compounds read low 0.994 | S. cerevisiae deletion strains, locus YML016C, strain PPZ1, active compounds read low 1.01 | S. cerevisiae deletion strains, locus YML032C, strain rad52, active compounds read low 0.986 | S. cerevisiae deletion strains, locus YML120C, strain ndi1, active compounds read low 1.03 | S. cerevisiae deletion strains, locus YML124C, strain tub3, active compounds read low 0.997 | S. cerevisiae deletion strains, locus YMR058W, strain fet3, active compounds read low 1.02 | S. cerevisiae deletion strains, locus YMR078C, strain ctf18, active compounds read low 0.98 | S. cerevisiae deletion strains, locus YMR125W, strain sto1, active compounds read low 1.03 | S. cerevisiae deletion strains, locus YMR129W, active compounds read low 1.02 | S. cerevisiae deletion strains, locus YMR205C, strain PFK2, active compounds read low 1.05 | S. cerevisiae deletion strains, locus YMR223W, strain ubp8, active compounds read low 1.02 | S. cerevisiae deletion strains, locus YMR231W, strain pep5, active compounds read low 1.03 | S. cerevisiae deletion strains, locus YMR263W, strain SAP30, active compounds read low 1.02 | S. cerevisiae deletion strains, locus YMR307W, strain GAS1, active compounds read low 1.03 | S. cerevisiae deletion strains, locus YNL067W, strain RPL9B, active compounds read low 1.01 | S. cerevisiae deletion strains, locus YNL071W, strain lat1, active compounds read low 1.03 | S. cerevisiae deletion strains, locus YNL128W, strain TEP1, active compounds read low 1.01 | S. cerevisiae deletion strains, locus YNL153C, strain GIM3, active compounds read low 1.01 | S. cerevisiae deletion strains, locus YNL183C, strain NPR1, active compounds read low 0.943 | S. cerevisiae deletion strains, locus YNL209W, strain ssb2, active compounds read low 1.03 | S. cerevisiae deletion strains, locus YNL233W, strain BNI4, active compounds read low 1.02 | S. cerevisiae deletion strains, locus YNL248C, strain rpa49, active compounds read low 1.03 | S. cerevisiae deletion strains, locus YNL250W, strain rad50, active compounds read low 0.994 | S. cerevisiae deletion strains, locus YNL271C, strain bni1, active compounds read low 0.985 | S. cerevisiae deletion strains, locus YNL298W, strain CLA4, active compounds read low 0.989 | S. cerevisiae deletion strains, locus YNL307C, strain MCK1, active compounds read low 0.999 | S. cerevisiae deletion strains, locus YNL322C, strain KRE1 (second series), active compounds read low 1.04 | S. cerevisiae deletion strains, locus YNL322C, strain KRE1, active compounds read low 1.01 | S. cerevisiae deletion strains, locus YNR049C, strain mso1, active compounds read low 1.03 | S. cerevisiae deletion strains, locus YNR052C, strain pop2, active compounds read low 0.988 | S. cerevisiae deletion strains, locus YOL006C, strain TOP1, active compounds read low 1.01 | S. cerevisiae deletion strains, locus YOL012C, strain htz1 1.25 | S. cerevisiae deletion strains, locus YOL147C, strain pex11, active compounds read low 1 | S. cerevisiae deletion strains, locus YOR001W, strain rrp6, active compounds read low 1 | S. cerevisiae deletion strains, locus YOR061W, strain CKA2, active compounds read low 1.02 | S. cerevisiae deletion strains, locus YOR069W, strain VPS5, active compounds read low 1.01 | S. cerevisiae deletion strains, locus YOR070C, strain gyp1, active compounds read low 1.02 | S. cerevisiae deletion strains, locus YOR080W, strain dia2, active compounds read low 1.04 | S. cerevisiae deletion strains, locus YOR083W, strain WHI5, active compounds read low 1.02 | S. cerevisiae deletion strains, locus YOR106W, strain vam3, active compounds read low 1.04 | S. cerevisiae deletion strains, locus YOR136W, strain idh2, active compounds read low 0.988 | S. cerevisiae deletion strains, locus YOR144C, strain elg1, active compounds read low 0.992 | S. cerevisiae deletion strains, locus YOR184W, strain ser1, active compounds read low 0.982 | S. cerevisiae deletion strains, locus YOR231W, strain MKK1, active compounds read low 0.997 | S. cerevisiae deletion strains, locus YOR265W, strain rbl2, active compounds read low 1.02 | S. cerevisiae deletion strains, locus YOR270C, strain vph1, active compounds read low 1.07 | S. cerevisiae deletion strains, locus YOR290C, strain snf2, active compounds read low 1.02 | S. cerevisiae deletion strains, locus YOR316C, strain cot1, active compounds read low 0.999 | S. cerevisiae deletion strains, locus YPL051W, strain arl3, active compounds read low 1.01 | S. cerevisiae deletion strains, locus YPL055C, strain LGE1, active compounds read low 1.03 | S. cerevisiae deletion strains, locus YPL078C, strain atp4, active compounds read low 1.03 | S. cerevisiae deletion strains, locus YPL106C, strain sse1, active compounds read low 1.03 | S. cerevisiae deletion strains, locus YPL240C, strain hsp82, active compounds read low 1.03 | S. cerevisiae deletion strains, locus YPL241C, strain CIN2, active compounds read low 1 | S. cerevisiae deletion strains, locus YPL256C, strain CLN2, active compounds read low 0.992 | S. cerevisiae deletion strains, locus YPR119W, strain clb2, active compounds read low 0.989 | S. cerevisiae deletion strains, locus YPR141C, strain kar3, active compounds read low 0.99 | S. cerevisiae deletion strains, locus YPR163C, strain tif3, active compounds read low 0.992 | S. cerevisiae deletion strains, locus YPR167C, strain met16, active compounds read low 0.998 | S. cerevisiae deletion strains, strain wtn01, active compounds read low 0.997 | S. cerevisiae strains, strain wild type, active compounds read low 1.01
